# ± gives the standard deviation.
# T1: HaloTag-ATRX ADD domain (163-292)
# T1 chain: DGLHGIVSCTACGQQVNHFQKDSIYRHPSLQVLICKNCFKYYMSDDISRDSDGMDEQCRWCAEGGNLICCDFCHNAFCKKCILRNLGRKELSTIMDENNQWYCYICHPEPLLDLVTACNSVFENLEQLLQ
# B1: H4 38-50 A R R G G V Kme3 Rme2a I S G L I (peptide)
# chain: ARRGGVKRISGLI
# B2: H4 38-50 A R R G G V Kme Rme I S G L I (peptide)
# chain: ARRGGVKRISGLI
# B3: H4 38-50 A R R G G V Kme Rme2a I S G L I (peptide)
# chain: ARRGGVKRISGLI
# B4: H4 38-50 A R R G G V Kme3 Rme2s I S G L I (peptide)
# chain: ARRGGVKRISGLI
# B5: H4 38-50 A R R G G V Kme2 R I S G L I (peptide)
# chain: ARRGGVKRISGLI
# B6: H4 38-50 A R R G G V K Rme2a I S G L I (peptide)
# chain: ARRGGVKRISGLI
# B7: H4 38-50 A R R G G V Kme2 Rme I S G L I (peptide)
# chain: ARRGGVKRISGLI
# B8: H4 38-50 A R R G G V Kme2 Rme2a I S G L I (peptide)
# chain: ARRGGVKRISGLI
# B9: H4 53-65 E T R G V L Kme V F L E N V (peptide)
# chain: ETRGVLKVFLENV
# B10: H4 38-50 A R R G G V K Rcit I S G L I (peptide)
# chain: ARRGGVKRISGLI
# Assays:
# Assay in all cases: peptide microarray binding signal (635 nm), min-max normalized on array (fraction of array maximum); higher = stronger binding
# [1] = target: T1, HaloTag-ATRX ADD domain (163-292)
# Procedure, shortened: (§1)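 Within each library, mean intensities of triplicate spots were min-max scaled to give the binding signal. The spots were histone 13-mer peptide–cellulose conjugates on nitrocellulose with a Cy3 tracer, blocked overnight at 4°C. They were then probed for 1 h at 4°C using biotin-labelled HaloTag reader fusions (10 nM to 1 μM) with streptavidin-Alexa Fluor 647 or rabbit histone antibodies (1:10,000 to 1:2,000) with anti-rabbit Alexa 647, and scanned at 635 nm for signal and 532 nm for misprints on an Axon GenePix 4000B.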
# [2] = target: HaloTag-ING2 PHD (mouse Ing2 200-280)
# Procedure, shortened: as §1
# [3] = target: anti-H3K4me3 antibody ab8580
# Procedure, shortened: as §1
# [4] = target: anti-H3K9me3 antibody ab8898
# Procedure, shortened: as §1
# [5] = peptide region: H4 38-50, peptide modifications: H4K44me3 H4R45me2a, binder concentration: 1:2,000 dilution
# [6] = peptide region: H4 38-50, peptide modifications: H4K44me3 H4R45me2a, binder concentration: 1:10,000 dilution
# [7] = peptide region: H4 38-50, peptide modifications: H4K44me1 H4R45me1, binder concentration: 1:2,000 dilution
# [8] = peptide region: H4 38-50, peptide modifications: H4K44me1 H4R45me1, binder concentration: 1:10,000 dilution
# [9] = peptide region: H4 38-50, peptide modifications: H4K44me1 H4R45me2a, binder concentration: 1:2,000 dilution
# [10] = peptide region: H4 38-50, peptide modifications: H4K44me1 H4R45me2a, binder concentration: 1:10,000 dilution
# [11] = peptide region: H4 38-50, peptide modifications: H4K44me3 H4R45me2s, binder concentration: 1:2,000 dilution
# [12] = peptide region: H4 38-50, peptide modifications: H4K44me3 H4R45me2s, binder concentration: 1:10,000 dilution
# [13] = peptide region: H4 38-50, peptide modifications: H4K44me2, binder concentration: 1:2,000 dilution
# [14] = peptide region: H4 38-50, peptide modifications: H4K44me2, binder concentration: 1:10,000 dilution
# [15] = peptide region: H4 38-50, peptide modifications: H4R45me2a, binder concentration: 1:2,000 dilution
# [16] = peptide region: H4 38-50, peptide modifications: H4R45me2a, binder concentration: 1:10,000 dilution
# [17] = peptide region: H4 38-50, peptide modifications: H4K44me2 H4R45me1, binder concentration: 1:2,000 dilution
# [18] = peptide region: H4 38-50, peptide modifications: H4K44me2 H4R45me2a, binder concentration: 1:2,000 dilution
# [19] = peptide region: H4 38-50, peptide modifications: H4K44me2 H4R45me2a, binder concentration: 1:10,000 dilution
# [20] = peptide region: H4 53-65, peptide modifications: H4K59me1, binder concentration: 1:2,000 dilution
# [21] = peptide region: H4 53-65, peptide modifications: H4K59me1, binder concentration: 1:10,000 dilution
# [22] = peptide region: H4 38-50, peptide modifications: H4R45cit, binder concentration: 1:2,000 dilution
# [23] = peptide region: H4 38-50, peptide modifications: H4R45cit, binder concentration: 1:10,000 dilution
binder,measurement,setting,value
B1,peptide microarray binding signal,"[1]; peptide region: H4 38-50, peptide modifications: H4K44me3 H4R45me2a, binder concentration: 50 nM",0.00524 ± 0.00017
same,peptide microarray binding signal,"[1]; peptide region: H4 38-50, peptide modifications: H4K44me3 H4R45me2a, binder concentration: 500 nM",0.00852 ± 0.00069
same,peptide microarray binding signal,"[2]; peptide region: H4 38-50, peptide modifications: H4K44me3 H4R45me2a, binder concentration: 10 nM",0.0304 ± 0.0024
same,peptide microarray binding signal,"[2]; peptide region: H4 38-50, peptide modifications: H4K44me3 H4R45me2a, binder concentration: 100 nM",0.0612 ± 0.0075
same,peptide microarray binding signal,[3]; [5],0.0239 ± 0.0068
same,peptide microarray binding signal,[3]; [6],0.016 ± 0.00029
same,peptide microarray binding signal,[4]; [5],0.0197 ± 0.0016
same,peptide microarray binding signal,[4]; [6],0.009686 ± 5.3e-05
B2,peptide microarray binding signal,"[1]; peptide region: H4 38-50, peptide modifications: H4K44me1 H4R45me1, binder concentration: 50 nM",0.0377 ± 0.00093
same,peptide microarray binding signal,"[1]; peptide region: H4 38-50, peptide modifications: H4K44me1 H4R45me1, binder concentration: 500 nM",0.0199 ± 0.00027
same,peptide microarray binding signal,"[2]; peptide region: H4 38-50, peptide modifications: H4K44me1 H4R45me1, binder concentration: 10 nM",0.0751 ± 0.0022
same,peptide microarray binding signal,"[2]; peptide region: H4 38-50, peptide modifications: H4K44me1 H4R45me1, binder concentration: 100 nM",0.031 ± 0.0006
same,peptide microarray binding signal,[3]; [7],0.00727 ± 0.00021
same,peptide microarray binding signal,[3]; [8],0.02163 ± 0.00021
same,peptide microarray binding signal,[4]; [7],0.0055 ± 9.8e-05
same,peptide microarray binding signal,[4]; [8],0.02058 ± 0.00019
B3,peptide microarray binding signal,"[1]; peptide region: H4 38-50, peptide modifications: H4K44me1 H4R45me2a, binder concentration: 50 nM",0.0254 ± 0.0015
same,peptide microarray binding signal,"[1]; peptide region: H4 38-50, peptide modifications: H4K44me1 H4R45me2a, binder concentration: 500 nM",0.016 ± 0.00078
same,peptide microarray binding signal,"[2]; peptide region: H4 38-50, peptide modifications: H4K44me1 H4R45me2a, binder concentration: 10 nM",0.0305 ± 0.00031
same,peptide microarray binding signal,"[2]; peptide region: H4 38-50, peptide modifications: H4K44me1 H4R45me2a, binder concentration: 100 nM",0.0275 ± 0.00071
same,peptide microarray binding signal,[3]; [9],0.00417 ± 0.00012
same,peptide microarray binding signal,[3]; [10],0.00987 ± 0.00037
same,peptide microarray binding signal,[4]; [9],0.00331 ± 7.1e-05
same,peptide microarray binding signal,[4]; [10],0.00974 ± 0.0007
B4,peptide microarray binding signal,"[1]; peptide region: H4 38-50, peptide modifications: H4K44me3 H4R45me2s, binder concentration: 50 nM",0.00533 ± 8.8e-05
same,peptide microarray binding signal,"[1]; peptide region: H4 38-50, peptide modifications: H4K44me3 H4R45me2s, binder concentration: 500 nM",0.0131 ± 0.0006
same,peptide microarray binding signal,"[2]; peptide region: H4 38-50, peptide modifications: H4K44me3 H4R45me2s, binder concentration: 10 nM",0.0355 ± 0.0027
same,peptide microarray binding signal,"[2]; peptide region: H4 38-50, peptide modifications: H4K44me3 H4R45me2s, binder concentration: 100 nM",0.0541 ± 0.0061
same,peptide microarray binding signal,[3]; [11],0.0265 ± 0.0032
same,peptide microarray binding signal,[3]; [12],0.0193 ± 0.0017
same,peptide microarray binding signal,[4]; [11],0.0291 ± 0.0028
same,peptide microarray binding signal,[4]; [12],0.0206 ± 0.0014
B5,peptide microarray binding signal,"[1]; peptide region: H4 38-50, peptide modifications: H4K44me2, binder concentration: 50 nM",0.0141 ± 0.0019
same,peptide microarray binding signal,"[1]; peptide region: H4 38-50, peptide modifications: H4K44me2, binder concentration: 500 nM",0.0244 ± 0.00095
same,peptide microarray binding signal,"[2]; peptide region: H4 38-50, peptide modifications: H4K44me2, binder concentration: 10 nM",0.0118 ± 0.00032
same,peptide microarray binding signal,"[2]; peptide region: H4 38-50, peptide modifications: H4K44me2, binder concentration: 100 nM",0.0304 ± 0.0032
same,peptide microarray binding signal,[3]; [13],0.00204 ± 0.00018
same,peptide microarray binding signal,[3]; [14],0.00359 ± 0.00012
same,peptide microarray binding signal,[4]; [13],0.00169 ± 3e-05
same,peptide microarray binding signal,[4]; [14],0.00231 ± 5.5e-05
B6,peptide microarray binding signal,"[1]; peptide region: H4 38-50, peptide modifications: H4R45me2a, binder concentration: 50 nM",0.00589 ± 0.00093
same,peptide microarray binding signal,"[1]; peptide region: H4 38-50, peptide modifications: H4R45me2a, binder concentration: 500 nM",0.0275 ± 0.023
same,peptide microarray binding signal,"[2]; peptide region: H4 38-50, peptide modifications: H4R45me2a, binder concentration: 10 nM",0.0152 ± 0.0026
same,peptide microarray binding signal,"[2]; peptide region: H4 38-50, peptide modifications: H4R45me2a, binder concentration: 100 nM",0.024 ± 0.0022
same,peptide microarray binding signal,[3]; [15],0.00185 ± 3.4e-05
same,peptide microarray binding signal,[3]; [16],0.00468 ± 0.0014
same,peptide microarray binding signal,[4]; [15],0.00134 ± 0.00014
same,peptide microarray binding signal,[4]; [16],0.00144 ± 7.5e-05
B7,peptide microarray binding signal,"[1]; peptide region: H4 38-50, peptide modifications: H4K44me2 H4R45me1, binder concentration: 500 nM",0.00233 ± 8.5e-05
same,peptide microarray binding signal,"[2]; peptide region: H4 38-50, peptide modifications: H4K44me2 H4R45me1, binder concentration: 100 nM",0.00361 ± 0.00019
same,peptide microarray binding signal,[3]; [17],0.000491 ± 1.3e-05
same,peptide microarray binding signal,[4]; [17],0.000347 ± 9.2e-06
B8,peptide microarray binding signal,"[1]; peptide region: H4 38-50, peptide modifications: H4K44me2 H4R45me2a, binder concentration: 50 nM",0.00665 ± 0.0002
same,peptide microarray binding signal,"[1]; peptide region: H4 38-50, peptide modifications: H4K44me2 H4R45me2a, binder concentration: 500 nM",0.00881 ± 0.00022
same,peptide microarray binding signal,"[2]; peptide region: H4 38-50, peptide modifications: H4K44me2 H4R45me2a, binder concentration: 10 nM",0.00859 ± 0.00016
same,peptide microarray binding signal,"[2]; peptide region: H4 38-50, peptide modifications: H4K44me2 H4R45me2a, binder concentration: 100 nM",0.0109 ± 0.00048
same,peptide microarray binding signal,[3]; [18],0.00187 ± 6e-05
same,peptide microarray binding signal,[3]; [19],0.00371 ± 0.00016
same,peptide microarray binding signal,[4]; [18],0.00208 ± 4.3e-05
same,peptide microarray binding signal,[4]; [19],0.00265 ± 9.3e-05
B9,peptide microarray binding signal,"[1]; peptide region: H4 53-65, peptide modifications: H4K59me1, binder concentration: 50 nM",0.00605 ± 0.00068
same,peptide microarray binding signal,"[1]; peptide region: H4 53-65, peptide modifications: H4K59me1, binder concentration: 500 nM",0.00795 ± 0.00042
same,peptide microarray binding signal,"[2]; peptide region: H4 53-65, peptide modifications: H4K59me1, binder concentration: 10 nM",0.00847 ± 0.001
same,peptide microarray binding signal,"[2]; peptide region: H4 53-65, peptide modifications: H4K59me1, binder concentration: 100 nM",0.0164 ± 0.0049
same,peptide microarray binding signal,[3]; [20],0.00213 ± 0.00025
same,peptide microarray binding signal,[3]; [21],0.00314 ± 0.00021
same,peptide microarray binding signal,[4]; [20],0.00166 ± 0.00016
same,peptide microarray binding signal,[4]; [21],0.00231 ± 8.4e-05
B10,peptide microarray binding signal,"[1]; peptide region: H4 38-50, peptide modifications: H4R45cit, binder concentration: 50 nM",0.00395 ± 6.8e-05
same,peptide microarray binding signal,"[1]; peptide region: H4 38-50, peptide modifications: H4R45cit, binder concentration: 500 nM",0.00619 ± 7.4e-05
same,peptide microarray binding signal,"[2]; peptide region: H4 38-50, peptide modifications: H4R45cit, binder concentration: 10 nM",0.00561 ± 4.7e-05
same,peptide microarray binding signal,"[2]; peptide region: H4 38-50, peptide modifications: H4R45cit, binder concentration: 100 nM",0.0163 ± 0.003
same,peptide microarray binding signal,[3]; [22],0.012 ± 0.0055
same,peptide microarray binding signal,[3]; [23],0.00976 ± 0.00034
same,peptide microarray binding signal,[4]; [22],0.00521 ± 0.00036
same,peptide microarray binding signal,[4]; [23],0.00271 ± 7.1e-05

# Reference: the supplement of paper PMC4022240
